# Results: the supplement of paper PMC8728848
# The entries come from a sample that favours the strongest signals as a whole.
# B1: EPL1 (Trichoderma atroviride), A0PCX2 (protein)
# chain: MQLSNLFKLALFTAAVSADTVSYDTGYDDASRSLTVVSCSDGTNGLITRYHWQTQGQIPRFPYIGGAQAVAGWNSPNCGTCWKLTYSGKTIYVLAIDHTAAGFNIGLDAMNALTNGNAVALGRVSATASQVAVSNCGL
# B2: UEA-I (Ulex europaeus), P22972 (protein)
# chain: SDDLSFKFKNFSQNGKDLSFQGDASVIETGVLQLNKVGNNLPDETGGIARYIAPIHIWNCNTGEVASFITSFSFFMETSANPKAATDGLTFFLAPPDSPLRRAGGYFGLFEDTKDNDSSYQTVAVEFDTIGSPVNFDDPGFPHIGIDVNRVKSINAERWNKRYGLNNVANVEIIYEASSKTLTASLTYPSDQTSISVTSIVDLKEILPEWVSVGFSGGTYIGRQATHEVLNWYFTSNLINTNS
# Assays:
# Experiment in all cases: glycan array binding signal (z-score within array); higher = stronger binding
# Details in all cases: glycan notation: IUPAC condensed, linker removed
# [1] = molecular target: Fuc(a1-2)Gal(b1-3)GlcNAc6S
# Outline: (§1)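 The Consortium for Functional Glycomics database supplied 3228 glycan arrays, of which those lacking an available protein sequence were dropped. The binding signal, a within-array Z-score, was averaged across arrays of the same protein sequence and across linkers. Negative scores can be read as non-binding.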
# [2] = molecular target: Fuc(a1-2)Gal(b1-3)[Fuc(a1-4)]GlcNAc(b1-3)[Fuc(a1-3)[Gal(b1-4)]GlcNAc(b1-6)]Gal(b1-4)Glc
# Outline: as §1
# [3] = molecular target: Fuc(a1-2)Gal(b1-4)GlcNAc(b1-3)Gal(b1-4)GlcNAc(b1-2)Man(a1-3)[Fuc(a1-2)Gal(b1-4)GlcNAc(b1-3)Gal(b1-4)GlcNAc(b1-2)Man(a1-6)]Man(b1-4)GlcNAc(b1-4)GlcNAc
# Outline: as §1
# [4] = molecular target: Fuc(a1-2)Gal(b1-4)[Fuc(a1-3)]GlcNAc
# Outline: as §1
# [5] = molecular target: Fuc(a1-2)Gal6S(b1-3)GlcNAc
# Outline: as §1
# [6] = molecular target: Fuc(a1-2)[Gal(a1-3)]Gal(b1-3)GlcNAc(b1-2)Man(a1-3)[Fuc(a1-2)[Gal(a1-3)]Gal(b1-3)GlcNAc(b1-2)Man(a1-6)]Man(b1-4)GlcNAc(b1-4)[Fuc(a1-6)]GlcNAc
# Outline: as §1
# [7] = molecular target: Fuc(a1-2)[GalNAc(a1-3)]Gal(b1-4)[Fuc(a1-3)]GlcNAc(b1-3)GalNAc
# Outline: as §1
# [8] = molecular target: Fuc(a1-2)[GalNAc(b1-3)]Gal
# Outline: as §1
# [9] = molecular target: Fuc(a1-3)[Gal(b1-4)]GlcNAc(b1-2)Man
# Outline: as §1
# [10] = molecular target: Fuc(a1-3)[GalNAc(b1-4)]GlcNAc
# Outline: as §1
# [11] = molecular target: Fuc(a1-3)[GalNAc(b1-4)]GlcNAc6S
# Outline: as §1
# Fuc(a1-4)GlcNAc = molecular target: Fuc(a1-4)GlcNAc
# Outline: as §1
# [12] = molecular target: Gal(a1-3)Gal(b1-4)GlcNAc(b1-2)Man(a1-3)[Gal(a1-3)Gal(b1-4)GlcNAc(b1-2)Man(a1-6)]Man(b1-4)GlcNAc(b1-4)GlcNAc
# Outline: as §1
# [13] = molecular target: Gal(a1-3)Gal(b1-4)[Fuc(a1-3)]GlcNAc(b1-2)Man(a1-3)[Gal(a1-3)Gal(b1-4)[Fuc(a1-3)]GlcNAc(b1-2)Man(a1-6)]Man(b1-4)GlcNAc(b1-4)GlcNAc
# Outline: as §1
# Gal(a1-3)GalNAc = molecular target: Gal(a1-3)GalNAc
# Outline: as §1
# [14] = molecular target: Gal(b1-3)GlcNAc(b1-3)Gal(b1-4)Glc
# Outline: as §1
# [15] = molecular target: Gal(b1-3)GlcNAc(b1-3)Gal(b1-4)GlcNAc
# Outline: as §1
# [16] = molecular target: Gal(b1-3)GlcNAc(b1-3)Gal(b1-4)GlcNAc(b1-2)[Gal(b1-3)GlcNAc(b1-3)Gal(b1-4)GlcNAc(b1-6)]Man(a1-6)[Gal(b1-3)GlcNAc(b1-3)Gal(b1-4)GlcNAc(b1-2)Man(a1-3)]Man(b1-4)GlcNAc(b1-4)[Fuc(a1-6)]GlcNAc
# Outline: as §1
# [17] = molecular target: Gal(b1-3)[Fuc(a1-4)]GlcNAc(b1-6)GalNAc
# Outline: as §1
# [18] = molecular target: Gal(b1-4)GlcNAc(b1-2)[Gal(b1-4)GlcNAc(b1-4)]Man(a1-3)[Gal(b1-4)GlcNAc(b1-2)[Gal(b1-4)GlcNAc(b1-6)]Man(a1-6)]Man(b1-4)GlcNAc(b1-4)GlcNAc
# Outline: as §1
# [19] = molecular target: Gal(b1-4)GlcNAc(b1-3)Gal(b1-3)GlcNAc
# Outline: as §1
# [20] = molecular target: Gal(b1-4)GlcNAc(b1-3)Gal(b1-4)Glc
# Outline: as §1
# [21] = molecular target: Gal(b1-4)GlcNAc(b1-3)Gal(b1-4)GlcNAc(b1-3)Gal(b1-4)GlcNAc
# Outline: as §1
# Gal3S(b1-3)GlcNAc = molecular target: Gal3S(b1-3)GlcNAc
# Outline: as §1
# Gal3S(b1-4)GlcNAc = molecular target: Gal3S(b1-4)GlcNAc
# Outline: as §1
# [22] = molecular target: Gal3S(b1-4)[Fuc(a1-3)]GlcNAc
# Outline: as §1
# Gal4S(b1-4)GlcNAc = molecular target: Gal4S(b1-4)GlcNAc
# Outline: as §1
# GalNAc(b1-4)GlcNAc = molecular target: GalNAc(b1-4)GlcNAc
# Outline: as §1
# [23] = molecular target: GlcNAc(a1-4)Gal(b1-3)GlcNAc
# Outline: as §1
# [24] = molecular target: GlcNAc(a1-6)Gal(b1-4)GlcNAc
# Outline: as §1
# [25] = molecular target: Gal(b1-4)GlcNAc(b1-2)Man(a1-6)[GlcNAc(b1-2)Man(a1-3)]Man(b1-4)GlcNAc(b1-4)GlcNAc
# Outline: as §1
# [26] = molecular target: Gal3S(b1-4)[Fuc(a1-3)]GlcNAc6S
# Outline: as §1
# Gal6S(b1-4)Glc6S = molecular target: Gal6S(b1-4)Glc6S
# Outline: as §1
# [27] = molecular target: GalNAc(a1-3)GalNAc(a1-3)Gal(a1-4)Gal(b1-4)GlcNAc
# Outline: as §1
# [28] = molecular target: GalNAc(b1-3)Gal(a1-6)Gal(b1-4)Glc
# Outline: as §1
# Glc(a1-6)Glc(a1-6)Glc = molecular target: Glc(a1-6)Glc(a1-6)Glc
# Outline: as §1
# [29] = molecular target: GlcNAc(b1-2)Gal(b1-3)GalNAc
# Outline: as §1
# [30] = molecular target: GlcNAc(b1-3)Gal(b1-4)GlcNAc(b1-2)Man(a1-3)[GlcNAc(b1-3)Gal(b1-4)GlcNAc(b1-2)Man(a1-6)]Man(b1-4)GlcNAc(b1-4)GlcNAc
# Outline: as §1
# [31] = molecular target: GlcNAc(b1-3)[GlcNAc(b1-6)]Gal(b1-4)GlcNAc
# Outline: as §1
# [32] = molecular target: GlcNAc(b1-3)[GlcNAc(b1-6)]GalNAc
# Outline: as §1
# Kdn(a2-3)Gal(b1-3)GlcNAc = molecular target: Kdn(a2-3)Gal(b1-3)GlcNAc
# Outline: as §1
# [33] = molecular target: Man(a1-2)Man(a1-2)Man(a1-3)[Man(a1-2)Man(a1-3)[Man(a1-2)Man(a1-6)]Man(a1-6)]Man(b1-4)GlcNAc(b1-4)GlcNAc
# Outline: as §1
# [34] = molecular target: Man(a1-2)Man(a1-3)[Man(a1-2)Man(a1-6)]Man(a1-6)[Man(a1-2)Man(a1-2)Man(a1-3)]Man
# Outline: as §1
# [35] = molecular target: Man(a1-3)[Man(a1-6)]Man(a1-6)[Man(a1-3)]Man
# Outline: as §1
# [36] = molecular target: Neu5Ac(a2-3)Gal(b1-3)GlcNAc(b1-3)Gal(b1-4)GlcNAc
# Outline: as §1
# [37] = molecular target: Neu5Ac(a2-3)Gal(b1-3)[Neu5Ac(a2-3)Gal(b1-4)]GlcNAc
# Outline: as §1
# [38] = molecular target: Neu5Ac(a2-3)Gal(b1-4)GlcNAc(b1-2)Man(a1-3)[Neu5Ac(a2-6)Gal(b1-4)GlcNAc(b1-2)Man(a1-6)]Man(b1-4)GlcNAc(b1-4)GlcNAc
# Outline: as §1
# [39] = molecular target: Neu5Ac(a2-3)Gal(b1-4)GlcNAc(b1-3)GalNAc
# Outline: as §1
# [40] = molecular target: Neu5Ac(a2-3)Gal(b1-4)GlcNAc(b1-6)GalNAc
# Outline: as §1
# [41] = molecular target: Neu5Ac(a2-6)Gal(b1-4)GlcNAc(b1-2)Man(a1-3)Man(b1-4)GlcNAc(b1-4)GlcNAc
# Outline: as §1
# [42] = molecular target: Neu5Ac(a2-6)Gal(b1-4)GlcNAc(b1-2)Man(a1-3)[Man(a1-6)]Man(b1-4)GlcNAc(b1-4)GlcNAc
# Outline: as §1
# [43] = molecular target: Neu5Ac(a2-6)Gal(b1-4)GlcNAc(b1-3)Gal(b1-4)GlcNAc(b1-6)[Gal(b1-3)]GalNAc
# Outline: as §1
# [44] = molecular target: Neu5Ac(a2-6)Gal(b1-4)GlcNAc(b1-3)GalNAc
# Outline: as §1
# [45] = molecular target: Neu5Ac(a2-8)Neu5Ac(a2-3)[GalNAc(b1-4)]Gal(b1-4)Glc
# Outline: as §1
# [46] = molecular target: Neu5Ac9Ac(a2-6)Gal(b1-4)GlcNAc
# Outline: as §1
# [47] = molecular target: Neu5Gc(a2-8)Neu5Gc(a2-3)Gal(b1-4)GlcNAc
# Outline: as §1
# [48] = molecular target: Neu5Gc(b2-6)Gal(b1-4)GlcNAc
# Outline: as §1
binder,measurement,setting,value
B1,glycan array binding signal (z-score),[1],-0.466
same,glycan array binding signal (z-score),[2],-0.315
same,glycan array binding signal (z-score),[3],-0.05
same,glycan array binding signal (z-score),[4],0.212
same,glycan array binding signal (z-score),[5],-0.249
same,glycan array binding signal (z-score),[6],0.105
same,glycan array binding signal (z-score),[7],21.1
same,glycan array binding signal (z-score),[8],-0.54
same,glycan array binding signal (z-score),[9],0.185
same,glycan array binding signal (z-score),[10],0.203
same,glycan array binding signal (z-score),[11],-0.245
same,glycan array binding signal (z-score),Fuc(a1-4)GlcNAc,3.1
same,glycan array binding signal (z-score),[12],0.847
same,glycan array binding signal (z-score),[13],0.929
same,glycan array binding signal (z-score),Gal(a1-3)GalNAc,-0.034
same,glycan array binding signal (z-score),[14],1.82
same,glycan array binding signal (z-score),[15],-0.163
same,glycan array binding signal (z-score),[16],0.678
same,glycan array binding signal (z-score),[17],-0.249
same,glycan array binding signal (z-score),[18],0.128
same,glycan array binding signal (z-score),[19],-0.08
same,glycan array binding signal (z-score),[20],-0.362
same,glycan array binding signal (z-score),[21],0.071
same,glycan array binding signal (z-score),Gal3S(b1-3)GlcNAc,0.668
same,glycan array binding signal (z-score),Gal3S(b1-4)GlcNAc,0.311
same,glycan array binding signal (z-score),[22],-0.154
same,glycan array binding signal (z-score),Gal4S(b1-4)GlcNAc,0.422
same,glycan array binding signal (z-score),GalNAc(b1-4)GlcNAc,1.34
same,glycan array binding signal (z-score),[23],0.056
same,glycan array binding signal (z-score),[24],-0.234
B2,glycan array binding signal (z-score),[25],-0.155
same,glycan array binding signal (z-score),[26],-0.212
same,glycan array binding signal (z-score),Gal6S(b1-4)Glc6S,-0.098
same,glycan array binding signal (z-score),[27],-0.179
same,glycan array binding signal (z-score),[28],-0.21
same,glycan array binding signal (z-score),Glc(a1-6)Glc(a1-6)Glc,-0.204
same,glycan array binding signal (z-score),[29],-0.195
same,glycan array binding signal (z-score),[30],-0.128
same,glycan array binding signal (z-score),[31],-0.266
same,glycan array binding signal (z-score),[32],-0.17
same,glycan array binding signal (z-score),Kdn(a2-3)Gal(b1-3)GlcNAc,-0.222
same,glycan array binding signal (z-score),[33],-0.378
same,glycan array binding signal (z-score),[34],-0.191
same,glycan array binding signal (z-score),[35],-0.125
same,glycan array binding signal (z-score),[36],-0.274
same,glycan array binding signal (z-score),[37],-0.122
same,glycan array binding signal (z-score),[38],-0.209
same,glycan array binding signal (z-score),[39],-0.22
same,glycan array binding signal (z-score),[40],-0.243
same,glycan array binding signal (z-score),[41],-0.227
same,glycan array binding signal (z-score),[42],-0.216
same,glycan array binding signal (z-score),[43],-0.032
same,glycan array binding signal (z-score),[44],-0.148
same,glycan array binding signal (z-score),[45],-0.259
same,glycan array binding signal (z-score),[46],-0.244
same,glycan array binding signal (z-score),[47],-0.238
same,glycan array binding signal (z-score),[48],-0.1
